Potency and affinity values are given separately. Records with an inconclusive call do not appear. Active and inactive are the calls of the source. Unless noted, how the calls were made is not given here.
Tests used:
[1] = cytotoxicity in PAX8-dependent RMG-1 cells, dose response, cell-based, cherry-pick (AID 687029;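 active means signal drop whose fitted half-maximal concentration is at most twice the top valid dose, in every test run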;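 further: cells exposed to compound for 96 hours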); settings: RMG-1 viability, CellTiterGlo ATP luminescence, 96 h; series mostly up to 35 µM
[2] = cytotoxicity in IOSE-T80 ovarian epithelial cells, dose response, selectivity assay for PAX8 inhibitor project, cell-based, cherry-pick (AID 687032;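 active means fitted half-maximal concentration for viability loss no higher than twice the top valid dose, in every repeat run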;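 further: cells exposed to compound for 96 h before reading; 0% = neutral control wells and -100% = 2 µM mitoxantrone kill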); settings: CellTiterGlo ATP luminescence, 96 h; series mostly up to 35 µM
[3] = inhibitors of CMV-promoter luciferase reporter, dose response, counter-screen for Pax8 inhibitor project, cell-based, HEK293, luminescence, dry powder (AID 743020;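 active means signal-lowering compounds whose fitted half-maximal concentration is at or below twice the top tested dose in every run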;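 further: HEK293 cells stably expressing the CMV luciferase reporter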); settings: SteadyGlo luminescence, 24 h; series mostly up to 35 µM
[4] = non-specific cell cytotoxicity, dose response, cytotoxicity control for PAX8 inhibitor project, plate reader, dry powder samples (AID 743021); settings: cell line, non-specific cytotoxicity counter-screen; series mostly up to 35 µM
[5] = IGROV1 ovarian cancer cell cytotoxicity, dose response, PAX8 inhibitor project, plate reader, dry powder samples (AID 743043); settings: series mostly up to 35 µM;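 further: more negative means fewer viable cells or more cytotoxicity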
[6] = NIH:OVCAR-3 ovarian cancer cell cytotoxicity, dose response, PAX8 inhibitor project, plate reader, dry powder samples (AID 743044); settings: NIH:OVCAR-3 ovarian cancer cell viability; max activity: at 35 µM, hits give low values unless noted; series mostly up to 50 µM
[7] = IOSE-T80 ovarian epithelial cell cytotoxicity, dose response, cytotoxicity control for PAX8 inhibitor project, plate reader, dry powder samples (AID 743045); settings: IOSE-T80 ovarian epithelial cells; series mostly up to 35 µM;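 further: 0% = neutral control median and -100% = positive control median; more negative values mean more cell killing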
[8] = A2780 ovarian cancer cell cytotoxicity, dose response, cytotoxicity control, plate reader, dry powder samples (AID 743046); settings: series mostly up to 35 µM;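 further: 0% = neutral control wells and -100% = cytotoxic reference compound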
[9] = cytotoxicity in OVCAR8 ovarian cancer cells, dose response, PAX8 project, cell-based, plate reader, dry powder samples (AID 743197); settings: series mostly up to 35 µM

Measured: max activity

COc1ccc(S(=O)(=O)N2CCCCN3[C@H](C2)[C@H](c2ccc(C#CC(C)C)cc2)[C@@H]3CO)cc1
inactive: [1] | [2] | [3] | [4] | [5] | [6] -13.1% [at 8 µM, hits give low values] | [7] | [8] | [9]

C[C@@H]1CN([C@H](C)CO)C(=O)c2cc(NC(=O)Nc3ccc(F)cc3)ccc2O[C@@H](C)CCCCO[C@H]1CN(C)Cc1ccc(Cl)c(Cl)c1
inactive: [1] | [2] | [3] | [4] | [5] | [6] 26% | [7] | [8] | [9]

C[C@@H]1CCCCO[C@@H](CN(C)C(=O)C2CCCCC2)[C@H](C)CN([C@H](C)CO)C(=O)c2cc(NC(=O)Nc3ccc(F)cc3)ccc2O1
inactive: [1] | [2] | [3] | [4] | [5] | [6] -21.5% | [7] | [8] | [9]

C[C@@H]1CN([C@@H](C)CO)S(=O)(=O)c2ccc(C#Cc3ccc(F)cc3)cc2O[C@H]1CN(C)C(=O)NC1CCCCC1
inactive: [1] | [2] | [3] | [4] | [5] | [6] -9.84% | [7] | [8] | [9]

C[C@H]1CCCCO[C@H](CN(C)C(=O)Nc2ccc(C(F)(F)F)cc2)[C@@H](C)CN([C@@H](C)CO)C(=O)c2cc(NC(=O)c3ccncc3)ccc2O1
inactive: [1] | [2] | [3] | [4] | [5] | [6] -23.2% [at 0.26 µM, hits give low values] | [7] | [8] | [9]

C[C@@H]1CN([C@@H](C)CO)C(=O)Cc2cc(NC(=O)Nc3ccc(F)cc3)ccc2O[C@H]1CN(C)Cc1ccc(Cl)c(Cl)c1
inactive: [1] | [2] | [3] | [4] | [5] | [6] 11.5% [at 4.2 µM, hits give low values] | [7] | [8] | [9]

Cc1ccc(S(=O)(=O)Nc2cccc3c2O[C@@H](CN(C)C(=O)Nc2ccc(C(F)(F)F)cc2)[C@@H](C)CN([C@H](C)CO)C3=O)cc1
inactive: [1] | [2] | [3] | [4] | [5] | [6] 25% [at 2.1 µM, hits give low values] | [7] | [8] | [9]

O=C(Nc1cccc(F)c1)N[C@@H]1CC[C@@H](CCNS(=O)(=O)c2cccc(Cl)c2)O[C@@H]1CO
inactive: [1] | [2] | [3] | [4] | [5] | [6] -20.4% [at 0.5 µM, hits give low values] | [7] | [8] | [9]

Cc1ccc(S(=O)(=O)N(C)C[C@@H]2Oc3cc(C#Cc4ccncc4)ccc3S(=O)(=O)N([C@@H](C)CO)C[C@H]2C)cc1
inactive: [1] | [2] | [3] | [4] | [5] | [6] -28.9% [at 16 µM, hits give low values] | [7] | [8] | [9]

C[C@@H]1CCCCO[C@H](CN(C)S(=O)(=O)c2cccs2)[C@H](C)CN([C@@H](C)CO)C(=O)c2cc(NC(=O)CCC(F)(F)F)ccc2O1
inactive: [1] | [2] | [3] | [4] | [5] | [6] -17.7% | [7] | [8] | [9]

C[C@@H]1CN([C@@H](C)CO)C(=O)Cc2cc(NC(=O)Nc3ccc(F)cc3)ccc2O[C@H]1CN(C)CC1CCCCC1
inactive: [1] | [2] | [3] | [4] | [5] | [6] 14.9% [at 2.1 µM, hits give low values] | [7] | [8] | [9]

CC(C)CC#Cc1ccc2c(c1)O[C@@H](CN(C)Cc1ccncc1)[C@H](C)CN([C@@H](C)CO)S2(=O)=O
inactive: [1] | [2] | [3] | [4] | [5] | [6] 11.2% [at 4.2 µM, hits give low values] | [7] | [8] | [9]

C[C@H]1CCCCO[C@@H](CN(C)C(=O)NC2CCCCC2)[C@@H](C)CN([C@@H](C)CO)C(=O)c2cc(NC(=O)Nc3ccc(C(F)(F)F)cc3)ccc2O1
inactive: [1] | [2] | [3] | [4] | [5] | [6] 10.8% [at 2.1 µM, hits give low values] | [7] | [8] | [9]

C[C@H](CO)N1C[C@H](C)[C@@H](CN(C)C(=O)NC2CCCCC2)Oc2cc(C#Cc3ccc(F)cc3)ccc2S1(=O)=O
inactive: [1] | [2] | [3] | [4] | [5] | [6] 10.3% [at 2.1 µM, hits give low values] | [7] | [8] | [9]

COc1ccc(S(=O)(=O)Nc2ccc3c(c2)C(=O)N([C@@H](C)CO)C[C@H](C)[C@H](CN(C)Cc2ccc(C(F)(F)F)cc2)OCCCC[C@@H](C)O3)cc1
inactive: [1] | [2] | [3] | [4] | [5] | [6] 26.1% | [7] | [8] | [9]

Cc1ccc(S(=O)(=O)N(C)C[C@H]2Oc3ccc(NC(=O)Cc4ccccc4)cc3C(=O)N([C@H](C)CO)C[C@@H]2C)cc1
inactive: [1] | [2] | [3] | [4] | [5] | [6] 7.17% [at 8 µM, hits give low values] | [7] | [8] | [9]

C[C@@H]1CN([C@H](C)CO)C(=O)Cc2cc(NC(=O)Nc3ccc(F)cc3)ccc2O[C@H]1CN(C)C(=O)Nc1ccc(C(F)(F)F)cc1
inactive: [1] | [2] | [3] | [4] | [5] | [6] -34.3% | [7] | [8] | [9]

C[C@H](CO)N1C[C@H](C)[C@H](CN(C)C(=O)NC2CCCCC2)OCCCC[C@H](C)Oc2ccc(NC(=O)Nc3ccc(C(F)(F)F)cc3)cc2C1=O
inactive: [1] | [2] | [3] | [4] | [5] | [6] 11.8% [at 2.1 µM, hits give low values] | [7] | [8] | [9]

C[C@@H]1CN([C@@H](C)CO)C(=O)c2c(c3ccccc3n2C)-c2ccccc2CO[C@H]1CN(C)C(=O)Nc1ccc2c(c1)OCO2
inactive: [1] | [2] | [3] | [4] | [5] | [6] -21.8% [at 16 µM, hits give low values] | [7] | [8] | [9]

O=C(C[C@H]1CC[C@H]2[C@@H](COC[C@@H](O)CN2S(=O)(=O)c2ccccc2Cl)O1)N1CCC(Cc2ccccc2)CC1
inactive: [1] | [2] | [3] | [4] | [5] | [6] 32.6% [at 1 µM, hits give low values] | [7] | [8] | [9]

C[C@@H]1CCCCO[C@H](CN(C)C(=O)Nc2ccc(C(F)(F)F)cc2)[C@@H](C)CN([C@@H](C)CO)C(=O)c2cc(NC(=O)Nc3ccccc3)ccc2O1
inactive: [1] | [2] | [3] | [4] | [5] | [6] -5.92% [at 16 µM, hits give low values] | [7] | [8] | [9]

C[C@@H]1CN([C@@H](C)CO)C(=O)c2ccccc2-c2ccccc2CO[C@@H]1CN(C)Cc1ccc2c(c1)OCCN2C
inactive: [1] | [2] | [3] | [4] | [5] | [6] 3.55% | [7] | [8] | [9]

C[C@H]1CN([C@@H](C)CO)C(=O)c2ccccc2-c2ccccc2CO[C@H]1CN(C)S(=O)(=O)c1ccc(C(F)(F)F)cc1
inactive: [1] | [2] | [3] | [4] | [5] | [6] 11.8% [at 4.2 µM, hits give low values] | [7] | [8] | [9]

C[C@H](CO)N1C[C@H](C)[C@@H](CN(C)Cc2ccc(-c3ccccc3)cc2)Oc2ccc(NC(=O)Cc3ccccc3)cc2CC1=O
inactive: [1] | [2] | [3] | [4] | [5] | [6] -13.7% [at 0.5 µM, hits give low values] | [7] | [8] | [9]

C[C@@H]1CN([C@H](C)CO)C(=O)c2c(c3ccccc3n2C)-c2ccccc2CO[C@H]1CN(C)S(=O)(=O)c1cccc(F)c1
inactive: [1] | [2] | [3] | [4] | [5] | [6] -15.8% [at 0.26 µM, hits give low values] | [7] | [9]

C[C@@H]1CCCCO[C@@H](CN(C)Cc2ccc(Cl)c(Cl)c2)[C@H](C)CN([C@H](C)CO)C(=O)c2cc(NC(=O)c3ccccc3)ccc2O1
inactive: [1] | [2] | [3] | [4] | [5] | [7]

Cc1ccc(S(=O)(=O)N(C)C[C@H]2OCCCC[C@@H](C)Oc3ccc(NS(=O)(=O)c4ccc(F)cc4)cc3C(=O)N([C@@H](C)CO)C[C@H]2C)cc1
inactive: [1] | [2] | [3] | [4] | [5] | [6] -18.9% [at 0.5 µM, hits give low values] | [7] | [8] | [9]

C[C@H](CO)N1C[C@H](C)[C@@H](CN(C)Cc2ccc(Oc3ccccc3)cc2)OCc2ccccc2-c2c(n(C)c3ccccc23)C1=O
inactive: [1] | [2] | [3] | [4] | [5] | [6] 1.33% | [7] | [8] | [9]

C[C@@H]1CN([C@@H](C)CO)C(=O)c2cc(NC(=O)Nc3cccc4ccccc34)ccc2O[C@@H]1CN(C)Cc1ccc2c(c1)OCO2
inactive: [1] | [2] | [3] | [4] | [5] | [6] 8.89% | [7] | [9]

C[C@@H]1CN([C@@H](C)CO)S(=O)(=O)c2ccc(C#Cc3ccccc3F)cc2O[C@@H]1CN(C)C(=O)c1ccc2c(c1)OCO2
inactive: [1] | [2] | [3] | [4] | [5] | [7]
